For 45 molecules, activity change, negative = inhibition results are on record in PubChem BioAssay AID1259421 (Broad Institute, 2018).

Structures are written as SMILES. Several values for one entry are separate records, joined by “and”; a condition that tells them apart may be missing. Identical values can stand only once. Among all 6,400 compounds or so, about 610 (9.5%) were called active. Rule as the data show it: active = activity change below about -70%; inconclusive = no clear call, values can overlap the other calls; inactive = above that. The list comes from a sample in which actives are over-represented; it also holds similar structures and randomly drawn compounds. The source holds several records for some structures; these can differ, active in one and inactive in another.

The nature of the assay: T. gondii ME49Luc in HeLa cells, luciferase assay, 72 h, no IFN-y (AID 1259421). Particulars: stronger effect = lower value, concentration not given here.
In the case of `CN1CCc2cc3c(cc2C1O)OCO3` (stereo not given), the activity change, negative = inhibition was 7.57% (inactive).

`CC1(C)C2CC(=O)[C@]3(C)C(CC[C@@]4(C)[C@H](c5ccoc5)OC(=O)[C@H]5O[C@]543)[C@@]2(C)C(=O)C[C@H]1O` (stereo not given in full): the activity change, negative = inhibition is -1.25% (inactive).

For `C[C@]12C=CC(=O)C=C1CCC1C2CC[C@]2(C)C(=O)CCC12` (stereo not given in full), the activity change, negative = inhibition was 3.57% (inactive).

For `C#C[C@]1(O)CC[C@H]2[C@@H]3CCC4=CC(=O)CCC4=C3C=C[C@@]21CC`, the activity change, negative = inhibition was -82.3% (active).

`CCOC(=O)c1ncn2c1C1CCCN1C(=O)c1cc(OC)ccc1-2` (stereo not given): the activity change, negative = inhibition was 4.31% (inactive).

For the molecule `Cc1o[nH]c(=O)c1C[C@H](N)C(=O)O`, the activity change, negative = inhibition was 13.1% (inactive).

With `c1cc(Cc2cnc[nH]2)ccn1`, the activity change, negative = inhibition was 4.56% (inactive).

In the case of `O=c1ccc2cc(O[C@@H]3O[C@H](CO)[C@@H](O)[C@H](O)[C@@H]3O)c(O)cc2o1`, the activity change, negative = inhibition is -0.686% (inactive).

For the molecule `C[C@@]1(CO)[C@H](O)CC[C@@]2(C)[C@H]1CC[C@H]1C[C@@H]3C[C@@]12CC[C@]3(O)CO`, the activity change, negative = inhibition is -87.7% (active).

In the case of `C[C@]12CC[C@H](O)C[C@@H]1CC[C@@H]1[C@H]2CC[C@]2(C)C(=O)CC[C@@H]12`, the activity change, negative = inhibition was 6.71% (inactive).

For `CN1C(=O)CCS(=O)(=O)C1c1ccc(Cl)cc1` (stereo not given), the activity change, negative = inhibition was 18% (inactive) and -3.16% (inactive).

Regarding `C#C[C@]1(O)C=C[C@H]2[C@@H]3CCC4=CC(=O)CC[C@@H]4[C@H]3CC[C@@]21CC`, the activity change, negative = inhibition was -40.4% (inactive).

Take `c1cc2c(c(N3CCNCC3)c1)OCCO2`: the activity change, negative = inhibition is -0.0388% (inactive).

For the molecule `C[C@@H]1O[C@@H](O[C@H]2CC[C@]3(C=O)C4CC[C@]5(C)[C@@H](C6=CC(=O)OC6)CC[C@]5(O)C4CC[C@]3(O)C2)[C@H](O)[C@H](O)[C@H]1O` (stereo not given in full), the activity change, negative = inhibition is -76.4% (active).

Turning to `CC(C)=CC1C(C(=O)OCc2coc(Cc3ccccc3)c2)C1(C)C` (stereo not given), the activity change, negative = inhibition was 19.4% (inactive).

`CC(C)=CCCN1CCC(NC(=O)[C@](O)(c2ccccc2)C2CCCC2)CC1`: the activity change, negative = inhibition is 1.64% (inactive).

As for `CC(C)(C)NCC(O)c1ccc(O)cc1Cl` (stereo not given), the activity change, negative = inhibition was -2.47% (inactive).

As to `CC1(C)C(=O)N(c2ccc(C#N)c(C(F)(F)F)c2)C(=O)N1CCCCO`, the activity change, negative = inhibition was 4.23% (inactive).

For `COC(=O)CN1CN(c2ccccc2)C2(CCN(Cc3ccc4ccccc4c3)CC2)C1=O`, the activity change, negative = inhibition is 13.3% (inactive).

Regarding `Oc1ccc2c3c1OC1c4[nH]c5ccccc5c4CC4(O)C(C2)N(CC2CC2)CCC314` (stereo not given), the activity change, negative = inhibition was 6.33% (inactive).

Consider `Cc1[nH]c2ccc(Cl)cc2c1C1=CCNCC1`, for which the activity change, negative = inhibition is 8.93% (inactive) and 11.2% (inactive).

Take `c1cncc(C2CCCN2)c1` (stereo not given): the activity change, negative = inhibition was 2.36% (inactive).

Turning to `CC(C)(C)c1o[nH]c(=O)c1CC(N)C(=O)O` (stereo not given), the activity change, negative = inhibition is -79.9% (active) and 9.91% (inactive).

For `NCCc1ccccn1`, the activity change, negative = inhibition is 26.7% (inactive) and 12% (inactive).

Take `CC(=O)Oc1ccc(/C=C/c2cc(OC(C)=O)cc(OC(C)=O)c2)cc1`: the activity change, negative = inhibition was 11.4% (inactive).

As to `C[C@]12Cc3cn[nH]c3C[C@@H]1CC[C@@H]1[C@@H]2CC[C@@]2(C)[C@H]1CC[C@]2(C)O`, the activity change, negative = inhibition is -3.74% (inactive).

As for `CCc1cccc(CC)c1NC1=NCCN1`, the activity change, negative = inhibition was 5.66% (inactive).

As to `CN1C(=O)CC(=O)N(c2ccccc2)c2cc(Cl)ccc21`, the activity change, negative = inhibition is 7.34% (inactive).

As to `C[C@H](N)Cc1cnc[nH]1`, the activity change, negative = inhibition was 10.9% (inactive).

On to `O=C1Nc2ccc(Cl)cc2C(c2ccccc2Cl)=NC1O` (stereo not given), for which the activity change, negative = inhibition is 5.64% (inactive).

Turning to `CN1C(=O)[C@@H](NC(=O)c2cc3ccccc3[nH]2)N=C(c2ccccc2)c2ccccc21`, the activity change, negative = inhibition is -59.5% (inactive).

On to `C[C@]12CC[C@H]3[C@@H](CC[C@]4(O)C[C@@H](O)CC[C@]34C=O)[C@@]1(O)CC[C@@H]2C1=CC(=O)OC1`, for which the activity change, negative = inhibition is -91% (active).

Regarding `COc1ccc2c(c1)CN(C)CC2c1ccc(Cl)c(Cl)c1` (stereo not given), the activity change, negative = inhibition was 5.02% (inactive).

For the molecule `C[C@]12CC[C@H](O)C[C@H]1CC[C@@H]1[C@@H]2C[C@@H](O)[C@]2(C)[C@@H](C3=CC(=O)OC3)CC[C@]12O`, the activity change, negative = inhibition is -93.5% (active).

For `COC(=O)C[C@@](O)(CCC(C)(C)O)C(=O)O[C@@H]1C(OC)=C[C@]23CCCN2CCc2cc4c(cc2[C@@H]13)OCO4`, the activity change, negative = inhibition was -83.3% (active).

Consider `CCC(=O)O[C@H]1CCC2C3CCC4=CC(=O)CC[C@]4(C)C3CC[C@@]21C` (stereo not given in full), for which the activity change, negative = inhibition was -76.8% (active) and -88.9% (active).

On to `CNCC(O)c1ccc(O)cc1` (stereo not given), for which the activity change, negative = inhibition is 3.63% (inactive) and 14.9% (inactive).

In the case of `O=C1CCCC2C3CC(CN12)[C@@H]1CCCCN1C3` (stereo not given in full), the activity change, negative = inhibition was 14.8% (inactive) and -1% (inactive).

As for `CN1CCC2(c3cccc(O)c3)Cc3nc4ccccc4cc3CC2C1` (stereo not given), the activity change, negative = inhibition was -1.33% (inactive).

With `CC[C@@H]1[C@@H](C)O[C@@](O)([C@@H](C)[C@H](O)[C@H](C)[C@H]2OC(=O)/C=C/C=C/[C@H](C)[C@H]([C@@H](C)[C@@H](O)[C@H](C)[C@@]3(O)C[C@@H](O[C@H]4C[C@H](O)[C@H](O)[C@H](C)O4)[C@H](CC)[C@@H](C)O3)OC(=O)/C=C/C=C/[C@H]2C)C[C@H]1O[C@H]1C[C@H](O)[C@H](O)[C@H](C)O1`, the activity change, negative = inhibition was -83.6% (active).

In the case of `C/C(=C\C(N)C(=O)O)CP(=O)(O)O` (stereo not given), the activity change, negative = inhibition is -4.78% (inactive).

Take `CN=C(NS(=O)(=O)c1ccc(Cl)cc1)N1C[C@H](c2ccccc2)C(c2ccc(Cl)cc2)=N1`: the activity change, negative = inhibition was 38.2% (inactive).

Take `C=CCN1CC[C@]23c4c5ccc(O)c4OC2C(=O)CC[C@@]3(O)[C@H]1C5` (stereo not given in full): the activity change, negative = inhibition is 4.78% (inactive).

Take `COC[C@H]1OC(=O)c2coc3c2[C@@]1(C)C1=C(C3=O)C2CCC(=O)[C@@]2(C)C[C@H]1OC(C)=O` (stereo not given in full): the activity change, negative = inhibition was -5.28% (inactive).

For the molecule `CC1=C[C@H]2[C@]3(O)[C@H](C)[C@@H](O)[C@@]4(O)[C@H]([C@@H]3C=C(CO)C[C@]2(O)C1=O)C4(C)C`, the activity change, negative = inhibition is -3.08% (inactive).
